Test results from PubChem BioAssay AID624405 (Broad Institute, 2012).
The whole screen tested about 1,900 compounds, of which about 250 (13%) were called active. Not shown: some 4% with an inconclusive outcome.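 The calls were made as follows: active = fitted curve reaches 40% rescue activity at or below the top valid dose, in every test run; inconclusive = test runs disagree, some active and some inactive; inactive = every run misses the threshold or moves the wrong way.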 These entries were drawn from the full list. Measured potencies and affinities stand elsewhere.

Experiment: suppressors of statin myotoxicity in myotubes, dose response, cell-based, C2C12 myotubes, ATP luminescence, cherry pick (AID 624405);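 also: myotubes are challenged with simvastatin at 10 µM to lower ATP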
Details: C2C12 myotubes + simvastatin, 48 h, scaled: DMSO wells 0, geranylgeraniol wells 100; series mostly up to 19.5 µM; rescue activity (ATP increase): at the top concentration

| Structure (SMILES) | rescue activity (ATP increase) |
| --- | --- |
| C[C@H](CO)N1C[C@H](C)[C@@H](CN(C)C(=O)Nc2ccc(C(F)(F)F)cc2)OCCCC[C@H](C)Oc2ccc(NC(=O)Nc3cccc4ccccc34)cc2C1=O | -7.78% (inactive) |
| CC(=O)c1ccc(NC(=O)c2cc(-c3cccs3)on2)cc1 | -10.8% (inactive) |
| C=C[C@@H]1c2c(F)cccc2N(S(=O)(=O)c2ccc(C)cc2)[C@H](c2ccc(C(=O)OC)cc2)C1(C#N)C#N | -79.5% (inactive) |
| Cc1noc(C)c1NC(=O)N(C)C[C@@H]1OCCCC[C@@H](C)Oc2ccc(NS(=O)(=O)c3cn(C)cn3)cc2C(=O)N([C@H](C)CO)C[C@@H]1C | -3.29% (inactive) |
| C[C@@H]1CN([C@H](C)CO)C(=O)Cc2cc(NC(=O)Cc3cn(C)c4ccccc34)ccc2O[C@H]1CN(C)Cc1ccc2c(c1)OCO2 | 27.4% [at 21 µM] (inactive) |
| Cc1ccc(-c2nc(CS(=O)CC(=O)NC3CCCCC3)c(C)o2)cc1 (stereo unspecified) | 8.86% (inactive) |
| C[C@@H]1CN([C@H](C)CO)C(=O)Cc2cc(NS(=O)(=O)c3ccc(F)cc3)ccc2O[C@H]1CN(C)Cc1ccc2c(c1)OCO2 | 4.84% [at 10 µM] (inactive) |
| C[C@@H]1CN([C@@H](C)CO)C(=O)Cc2cc(NS(=O)(=O)c3ccc(Cl)cc3)ccc2O[C@H]1CN(C)Cc1ccc2c(c1)OCO2 | 26.1% (inactive) |
| C[C@@H]1CN([C@H](C)CO)C(=O)c2cc(NC(=O)CCC(F)(F)F)ccc2O[C@@H](C)CCCCO[C@@H]1CN(C)Cc1ccc(C(F)(F)F)cc1 | 17.6% (inactive) |
| COc1ccc(OC)c(C(c2nnnn2Cc2ccccc2)N2CCN(C3CCCCC3)CC2)c1 (stereo unspecified) | -18.9% (inactive) |
| COc1ccc(Cn2nnnc2C(c2ccccc2OC)N2CCC(C(N)=O)CC2)cc1 (stereo unspecified) | 1.27% (inactive) |
| Cc1cnc(-c2nnc(N(C)C(=O)c3cccnc3)s2)cn1 | 8.39% (inactive) |
| C[C@@H]1CN([C@H](C)CO)C(=O)c2cccc(NS(=O)(=O)c3cccs3)c2O[C@@H]1CN(C)S(=O)(=O)c1ccccc1 | 35.5% [at 21 µM] (inactive) |
| COc1cccc(NC(=O)c2cccc(OC)c2OC)c1 | 24.9% (inactive) |
| CN1C(=O)c2cc(NC(=O)Cc3cccs3)ccc2OC[C@H]2O[C@@H](CC(=O)NCc3ccc(-c4ccccc4)cc3)CC[C@H]21 | -23% (inactive) |
| CCOC(=O)N1CCN(C(=O)CSCC(=O)Nc2nc(-c3ccc4c(c3)OCO4)cs2)CC1 | 33% (inactive) |
| O=C(CSc1ccc2c(c1)OCCO2)Nc1ccc(Br)cc1 | 38.9% (inactive) |
| CC(Oc1ccc(Cl)cc1Cl)C(=O)N(Cc1ccco1)C1CCS(=O)(=O)C1 (stereo unspecified) | 17.9% (inactive) |
| O=C(C[C@H]1CC[C@H]2[C@@H](COC[C@@H](O)CN2C(=O)c2cc(Cl)cc(Cl)c2)O1)N1CCc2ccccc2C1 | 34.1% (inactive) |
| CS(=O)(=O)N(CCc1ccccc1)CC(=O)N1CCc2ccccc2C1 | -5.43% (inactive) |
| Cc1cc(C)c2cc(CN(Cc3ccco3)C(=O)NCc3ccccc3)c(=O)[nH]c2c1 | -0.102% (inactive) |
| COc1ccc(NC(=O)Cn2ccc(C(F)(F)F)n2)cc1S(=O)(=O)N1CCOCC1 | 16.8% (inactive) |
| C[C@@H]1CCCCO[C@H](CN(C)S(=O)(=O)c2ccc(Cl)cc2)[C@@H](C)CN([C@H](C)CO)C(=O)c2cc(NS(C)(=O)=O)ccc2O1 | 2.07% (inactive) |
| CCOC(=O)c1c(C)oc2ccc(OCC(=O)C(C)(C)C)cc12 | -29.5% (inactive) |
| CC(=O)c1cccc(NC(=O)N2CCCC2C(=O)Nc2cc(C)ccc2C)c1 (stereo unspecified) | -10.1% (inactive) |
| COc1ccc(C)cc1NC(=O)C1CCCN1C(=O)OCc1ccccc1 (stereo unspecified) | 3.12% (inactive) |

| Structure (SMILES) | rescue activity (ATP increase) |
| --- | --- |
| O=C(Nc1ccccc1Cl)N1C[C@H]2[C@@H](c3ccccc31)[C@H](CO)N2Cc1ccccc1 | 5.61% [at 21 µM] (inactive) |
| C[C@H]1CN([C@@H](C)CO)C(=O)Cc2cc(NC(=O)Nc3ccc(C(F)(F)F)cc3)ccc2O[C@H]1CN(C)Cc1ccc(Oc2ccccc2)cc1 | -10.2% [at 21 µM] (inactive) |
| C[C@@H]1CCCCO[C@@H](CN(C)Cc2ccc(Cl)c(Cl)c2)[C@@H](C)CN([C@@H](C)CO)C(=O)c2cc(NC(=O)NC3CCCCC3)ccc2O1 | 4.06% (inactive) |
| Cc1sc2nc(CN(C(=O)c3cccs3)C3CCCC3)[nH]c(=O)c2c1C | 14.6% (inactive) |
| C[C@@H]1CN([C@@H](C)CO)C(=O)Cc2cc(NC(=O)Cc3cn(C)c4ccccc34)ccc2O[C@H]1CN(C)Cc1ccc(Cl)c(Cl)c1 | 6.39% [at 21 µM] (inactive) |
| O=C(CSc1ncn(-c2ccccc2)n1)Nc1ccc2c(c1)OCCO2 | 9.96% (inactive) |
| Cc1ccc(CSc2nnc3nc(C)cc(C)n23)cc1 | -2.42% (inactive) |
| CCOC(=O)Nc1c(C(=O)OC)[nH]c2cc(OC)ccc12 | -14.6% (inactive) |
| CC(C)CCNc1ncnc2c1cnn2Cc1ccccc1Cl | -4.83% (inactive) |
| Cc1ccccc1S(=O)(=O)N(C)C[C@H]1OCc2ccccc2-c2c(n(C)c3ccccc23)C(=O)N([C@H](C)CO)C[C@H]1C | 19.1% (inactive) |
| Cc1cccc(S(=O)(=O)N(C)C[C@H]2OCc3ccccc3-c3c(n(C)c4ccccc34)C(=O)N([C@@H](C)CO)C[C@H]2C)c1 | 17.8% (inactive) |
| C[C@H](CO)N1C[C@H](C)[C@@H](CN(C)S(=O)(=O)c2ccccc2)OCCCC[C@H](C)Oc2ccc(N(C)C)cc2C1=O | -3.9% (inactive) |
| C[C@@H]1CN([C@@H](C)CO)C(=O)c2cc(NC(=O)NC3CCCCC3)ccc2O[C@@H](C)CCCCO[C@H]1CN(C)C(=O)c1ccccc1 | 8.25% [at 21 µM] (inactive) |
| COc1ccc(CN2[C@H](CO)[C@@H]3c4ccccc4N(C(=O)C4CC4)C[C@@H]32)cc1 | 0.017% (inactive) |
| CCc1nc2ccccc2n(CCOCCOCCn2c(=O)c(CC)nc3ccccc32)c1=O | -42.8% (inactive) |
| CCCCn1c(=O)c(-c2ccccc2)c(O)c2ccccc21 | 22.6% (inactive) |
| C=C(C)Cn1c(CCCNC(=O)C(C)(C)C)nc2ccccc21 | 0.573% (inactive) |
| CCC(=O)NCCc1nc2ccccc2n1Cc1ccccc1 | 0.181% (inactive) |
| CCCCCCN1Cc2ccccc2C1 | 31.9% (inactive) |
| Cc1ccc(OCCCn2c(CO)nc3ccccc32)cc1 | 28.8% (inactive) |
| CCN1CCCC1CNC(=O)c1c(O)c2c([nH]c1=O)CCCC2 (stereo unspecified) | -17.6% (inactive) |
| COCC(C)NS(=O)(=O)c1ccc(C)cc1 (stereo unspecified) | -10.5% (inactive) |
| C[C@H]1CN([C@@H](C)CO)C(=O)Cc2cc(NC(=O)c3ccncc3)ccc2O[C@@H]1CN(C)C(=O)Nc1cccc2ccccc12 | 2.64% [at 21 µM] (inactive) |
| C[C@H](CO)N1C[C@H](C)[C@@H](CN(C)S(=O)(=O)c2ccc(Cl)cc2)OCCCC[C@H](C)Oc2ccc(NS(C)(=O)=O)cc2C1=O | -2.17% (inactive) |
| C[C@H](CO)N1C[C@H](C)[C@@H](CN(C)Cc2ccc(Cl)c(Cl)c2)Oc2ccc(NC(=O)Cc3ccccc3)cc2CC1=O | 31.3% (inactive) |
